Screening results (PubChem)
Shown are actives, neighbours in structure and some others; about 11% of the full set was active somewhere.
Gal4-VP16 FLuc: VP16 counterscreen qHTS for inhibitors of ROR gamma transcriptional activity. Drosophila S2 Gal4-VP16 UAS-luciferase, luminescence, 20 h. Potency, µM (series often up to 53.6 µM), most hits filed as inhibitors. actives 3.5% (n = 310,000). AID 2546, 2010;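 note: Gal4-VP16 expression switched on by copper sulfate through the metallothionein promoter; nearly all actives have a fitted effect of over 50% in size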
IL-1B inflam inh: qHTS for Inhibitors of Inflammasome Signaling: IL-1-beta AlphaLISA Primary Screen; THP-1 LPS/ATP IL-1B secretion, AlphaLISA, 16 h; stronger effect = lower value; activity change, % at 57.5 µM; actives 4.7% (n = 360,000); in the data active = activity change below about -50%; inconclusive = mostly about -30% to -49%
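Secreted IL-1B measured by AlphaLISA bead assay after 16 h compound exposure of THP-1 cells; compounds (final up to 57.5 uM) added 1 h before LPS (250 ng/mL) and ATP (1.25 mM) stimulation; lower signal means less secretion.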
RORgamma inh: qHTS for inhibitors of ROR gamma transcriptional activity; Nuclear receptor ROR-gamma (Mus musculus), P51450; Drosophila S2 Gal4-RORgamma UAS-luciferase reporter, 20 h; Potency, µM (highest dose often 53.6 µM), actives largely listed as inhibitors; actives 5.4% (n = 310,000); note: nearly all actives have a fitted effect of over 60% in size
Target sequence (P51450 whole entry, looked up, the tested form may be a part): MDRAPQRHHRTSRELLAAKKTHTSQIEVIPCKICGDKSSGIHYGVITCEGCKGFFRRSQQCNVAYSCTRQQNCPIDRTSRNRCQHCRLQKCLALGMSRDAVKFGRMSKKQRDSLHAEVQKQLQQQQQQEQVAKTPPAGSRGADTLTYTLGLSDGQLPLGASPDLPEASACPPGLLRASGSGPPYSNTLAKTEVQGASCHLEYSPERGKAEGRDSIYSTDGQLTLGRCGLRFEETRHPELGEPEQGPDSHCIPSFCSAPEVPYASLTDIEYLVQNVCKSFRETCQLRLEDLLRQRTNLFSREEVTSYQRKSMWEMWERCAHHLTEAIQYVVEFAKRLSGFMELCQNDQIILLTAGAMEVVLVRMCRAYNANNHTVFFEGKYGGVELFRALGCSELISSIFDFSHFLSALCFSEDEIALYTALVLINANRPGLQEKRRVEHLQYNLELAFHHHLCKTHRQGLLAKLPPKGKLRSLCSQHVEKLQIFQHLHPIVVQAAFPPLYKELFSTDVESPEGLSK
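A Gal4/UAS one-hybrid system in insect cells: metallothionein-promoter Gal4–ROR gamma fusion plus Photinus luciferase reporter. Copper sulfate 700 uM final, 20 hr ambient incubation, luminescent detection after 10 min with reagent.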
SW480 rereplic: A quantitative high throughput screen for small molecules that induce DNA re-replication in SW480 colon adenocarcinoma cells; SW480 DNA re-replication, Hoechst DNA content imaging, 48 h; Potency, µM (highest dose often 46.1 µM), usual class: activators; actives 1.8% (n = 340,000); AID 624297, 2012; note: nearly all actives have a fitted effect of over 55% in size
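DNA re-replication was detected as more nuclei of elevated Hoechst intensity after 48 hr exposure to compound (23 nL pinned per well of 250 cells).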
MCF10A rerep: A quantitative high throughput screen for small molecules that induce DNA re-replication in MCF 10a normal breast cells; MCF 10A DNA re-replication, Hoechst nuclear intensity, 48 h; Potency, µM (doses to about 46.1 µM), actives largely listed as activators; actives 2.9% (n = 350,000); AID 624296, 2012; note: nearly all actives have a fitted effect of over 50% in size
Of the large screens only hits and unclear results are named; the others gave an inactive call. Unless noted, calls come from the whole dose curve; as a rule, active = well fitted curve in the direction sought with a large enough effect; inconclusive = small, poorly fitted or top-dose-only effect, or another doubt; inactive = no such curve, though single readings can be large; an effect the other way counts as inactive or inconclusive.

O=C(Cc1nc2ccccc2[nH]1)c1cccc([N+](=O)[O-])c1	SW480 rereplic inconclusive, MCF10A rerep 7.3µM
N/C(Cc1ccccc1)=N\OC(=O)c1cccc2ccccc12	Gal4-VP16 FLuc 8.91µM
O=C(COC(=O)c1cccc(F)c1)Nc1cccc(S(=O)(=O)N2CCCCC2)c1	none (no result: Gal4-VP16 FLuc, RORgamma inh, SW480 rereplic, MCF10A rerep)
CCC(=O)Nc1nc(C)c(-c2csc(Nc3cccc(O)c3)n2)s1	IL-1B inflam inh -75.1, RORgamma inh inconclusive, SW480 rereplic inconclusive, MCF10A rerep 20.6µM
COc1ccc(C2C(C)C(=O)C(C)C(c3ccc(OC)cc3)N2N=O)cc1 (configuration not stated)	none (no result: Gal4-VP16 FLuc, RORgamma inh)
Cc1cccc(N=C2NN=C(c3c(C)[nH]c4ccccc34)CS2)c1	Gal4-VP16 FLuc inconclusive, IL-1B inflam inh inconclusive, SW480 rereplic inconclusive, MCF10A rerep 14.6µM
CN(C)CCCNc1ncnc2oc(-c3ccccc3)c(-c3ccccc3)c12	IL-1B inflam inh -82.7, SW480 rereplic inconclusive, MCF10A rerep inconclusive
CN(C)CC1CCC/C(=C\c2ccc(OC(=O)/C=C/c3ccc(Cl)c(Cl)c3)cc2)C1=O (configuration not stated)	IL-1B inflam inh inconclusive (no result: Gal4-VP16 FLuc, RORgamma inh)
CCC(C(=O)N1CCOCC1)n1nc(C)c2c(C)n(-c3ccccc3)nc2c1=O (configuration not stated)	none
CC(Nc1oc(-c2ccccc2)nc1-c1ccc(C(F)(F)F)cc1)c1ccccc1 (configuration not stated)	none (no result: IL-1B inflam inh, SW480 rereplic, MCF10A rerep)
Cc1ccc(-c2nc3c4ccccc4ccn3c2CC2CCCCC2)cc1	none (no result: Gal4-VP16 FLuc, RORgamma inh, SW480 rereplic, MCF10A rerep)
NC(=O)CSc1cn(Cc2ccccc2)c2ccccc12	IL-1B inflam inh -65
CCCc1[nH]nc2c1C(c1ccoc1)C(C#N)=C(N)O2 (configuration not stated)	IL-1B inflam inh -80, RORgamma inh inconclusive, SW480 rereplic inconclusive, MCF10A rerep inconclusive
COc1ccccc1C(=O)NC(CCSC)C(=O)Nc1ccc(C)c(S(=O)(=O)N2CCOCC2)c1 (configuration not stated)	IL-1B inflam inh inconclusive (no result: Gal4-VP16 FLuc, RORgamma inh)
COc1ccccc1N(C)S(=O)(=O)c1ccc(C(=O)Nc2nccs2)cc1	none (no result: Gal4-VP16 FLuc, RORgamma inh)
O=C(NCC(O)c1nc2ccccc2[nH]1)c1cc([N+](=O)[O-])ccc1F (configuration not stated)	IL-1B inflam inh -87 (no result: Gal4-VP16 FLuc, RORgamma inh, SW480 rereplic, MCF10A rerep)
O=c1[nH]cc(Cc2ccccc2)c(=O)[nH]1	none (no result: Gal4-VP16 FLuc, RORgamma inh, SW480 rereplic, MCF10A rerep)
COCCNC(=O)/C(C#N)=C/c1cc(C(C)C)c(OC)cc1C	IL-1B inflam inh -71
CCOC(=O)CCCCC1=CC2=CC(=O)C(C)(O)C(=O)C2=CO1 (configuration not stated)	none (no result: IL-1B inflam inh, SW480 rereplic, MCF10A rerep)
CN1c2ccccc2-c2nc3ccccc3n2C1c1cccs1 (configuration not stated)	RORgamma inh 4.47µM, SW480 rereplic inconclusive, MCF10A rerep 10.3µM
CCCn1c(=O)c(C(=O)NCCc2ccc(OC)cc2)c(O)c2ccccc21	Gal4-VP16 FLuc 13µM, RORgamma inh inconclusive, MCF10A rerep inconclusive
S=C(NCc1ccccn1)NN=Cc1ccccn1	none (no result: Gal4-VP16 FLuc, RORgamma inh)
O=C(NC1CCCCC1)N1CCN(S(=O)(=O)c2ccc(F)cc2)CC1	none
COc1cccc(/C=C2\CCCCC2=O)c1	IL-1B inflam inh -80
CC(C)c1ccc(CC(=O)N2CCC2(C)C(=O)NS(=O)(=O)c2cccc(OC(F)F)c2)cc1 (configuration not stated)	none (no result: Gal4-VP16 FLuc, RORgamma inh, SW480 rereplic, MCF10A rerep)
CC(C)CN1CN(Cc2ccccc2)CNC1=S	Gal4-VP16 FLuc 5.62µM, RORgamma inh 3.98µM
N#CCSc1nnc(COc2cccc3ccccc23)n1-c1ccccc1	Gal4-VP16 FLuc inconclusive, IL-1B inflam inh -68, RORgamma inh inconclusive, MCF10A rerep inconclusive
O=C(Nc1cc(C(F)(F)F)cc(C(F)(F)F)c1)O[C@@H]1c2ccccc2[C@@H]2Cc3csc[n+]3[C@H]12	none (no result: Gal4-VP16 FLuc, RORgamma inh, SW480 rereplic, MCF10A rerep)
C/C(CCC(C)C)=N\NC(=S)NCc1ccccc1	Gal4-VP16 FLuc inconclusive, RORgamma inh 3.98µM
CN(C(=O)c1ccc(NC(=O)Cc2ccc(NC(=O)C3CCCN(S(=O)(=O)c4cccc([N+](=O)[O-])c4)C3)cc2)cc1)C1CCCC1 (configuration not stated)	SW480 rereplic inconclusive (no result: Gal4-VP16 FLuc, RORgamma inh)
O=C(O)c1cc(Oc2ccc([N+](=O)[O-])cc2)cc(Oc2ccc([N+](=O)[O-])cc2)c1	none (no result: IL-1B inflam inh, SW480 rereplic, MCF10A rerep)
CCCc1[nH]nc2c1C(c1ccc(O)cc1OCC)C(C#N)=C(N)O2 (configuration not stated)	IL-1B inflam inh -76
CC(Oc1ccc(Br)cc1)c1nc2c3ccccc3nc(=S)n2[nH]1 (configuration not stated)	Gal4-VP16 FLuc 1.3µM, RORgamma inh 0.28µM, MCF10A rerep inconclusive
S=c1[nH]nc(C2CCCCC2)n1/N=C/c1cccc(Br)c1	RORgamma inh 2µM
COc1cccc2c(=O)c(SC(F)(F)C(F)C(F)(F)F)c(C)[nH]c12 (configuration not stated)	SW480 rereplic 16µM, MCF10A rerep inconclusive
CCOC(=O)C1=C(C)NC(SCC(=O)O)=C(C#N)C1c1ccco1 (configuration not stated)	none
O=C(Nc1sc2c(c1-c1nc3ccccc3[nH]1)CCCC2)C1CCCC1	RORgamma inh 10µM
Cc1ccccc1NC(=S)NCc1ccc2c(c1)cc(C)n2C	Gal4-VP16 FLuc 11.2µM, RORgamma inh 6.31µM, SW480 rereplic 16.4µM, MCF10A rerep inconclusive
COc1ccc(Cn2c(-c3ccc(OC)cc3)n[nH]c2=S)cc1	RORgamma inh 7.94µM
CC(C)(C)n1nnnc1C(CCc1ccccc1)N1CCN(C/C=C/c2ccccc2)CC1 (configuration not stated)	none (no result: Gal4-VP16 FLuc, RORgamma inh, SW480 rereplic, MCF10A rerep)
CNc1nc(N/N=C/c2cc([N+](=O)[O-])ccc2F)nc(Nc2ccccc2)n1	IL-1B inflam inh -97, MCF10A rerep inconclusive (no result: Gal4-VP16 FLuc, RORgamma inh)
COc1cccc(-c2nnc(SC(C(=O)c3c[nH]c4ccccc34)c3ccccc3)n2C)c1 (configuration not stated)	Gal4-VP16 FLuc inconclusive, SW480 rereplic inconclusive, MCF10A rerep inconclusive
C=C(C(=O)OC)C(NC(=O)OC)c1ccccc1 (configuration not stated)	none (no result: IL-1B inflam inh, SW480 rereplic, MCF10A rerep)
COc1ccccc1NC(=S)NC(=O)Cc1ccccc1	MCF10A rerep inconclusive (no result: Gal4-VP16 FLuc, RORgamma inh)
NC(=O)C1CCCN1Cc1ccc2c(c1)OCO2 (configuration not stated)	none (no result: Gal4-VP16 FLuc, RORgamma inh)
CC(=O)c1ccc(N2CCN(C(=O)CCN3C(=S)NC(C)(C)CC3C)CC2)cc1 (configuration not stated)	RORgamma inh inconclusive
Cc1ccc(N2CCN(C(=O)c3ccccc3F)CC2)c(C)c1	none
CC(=O)N1CCN(S(=O)(=O)c2cccc(C(=O)OCC(=O)Nc3c(Cl)cccc3C(F)(F)F)c2)CC1	none (no result: Gal4-VP16 FLuc, RORgamma inh)
CN(C)c1ccc(Nc2nc(N)c([N+](=O)[O-])c(N3CCOCC3)n2)cc1	IL-1B inflam inh -86.7, SW480 rereplic inconclusive, MCF10A rerep inconclusive
O=C(NN=Cc1ccc(O)cc1)C(=O)NN=Cc1ccc(O)cc1	none (no result: Gal4-VP16 FLuc, RORgamma inh)
CC(=O)O/N=C1\C(=O)N(Cc2ccc(C)cc2)c2ccccc21	IL-1B inflam inh -93.6
